Test results as given in PubChem BioAssay (NCATS).
Values joined by “and” are separate entries in the source; they are usually repeats but may differ in a detail not shown here. Equal values may be shown once. Results filed as inconclusive are left out. A call without a number means that no potency is given here. A structure can be active in one record and inactive in another. Active and inactive are the calls of the source. Unless noted, calls come from the whole dose curve; as a rule, active = well fitted curve in the direction sought with a large enough effect; inconclusive = small, poorly fitted or top-dose-only effect, or another doubt; inactive = no such curve, though single readings can be large; an effect the other way counts as inactive or inconclusive.

Tests used:
[1] = qHTS for compounds that reverse cellular toxicity of Amyloid beta (A-beta) peptide in yeast: LOPAC Validation Assay (AID 720559)
How it was run: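 OD600 growth readout after 48 hr at 30 C; A-beta-toxic yeast plus pinned compounds in medium. Normalization: DMSO = negative, equimolar FeCl3 + clioquinol = positive.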

[2] = qHTS for Activators of Parkin Expression: LOPAC Validation Assay (NLuc Reporter) (AID 720572)
How it was run: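 NLuc signal, read 10 min after reagent and following a prior FLuc read, is normalized to DMSO (0) and positive controls (100%). Cells: neuronal Parkin-promoter coincidence reporter line; compounds tested 7-point, 24 h, 37 C, 5% CO2.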

[3] = qHTS for Activators of Parkin Expression: LOPAC Validation Assay (FLuc Reporter) (AID 720573)
How it was run: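 FLuc luminescence read-out from a neuronal line expressing a Parkin-promoter-driven coincidence reporter. Cells treated 24 h at 37 C, 5% CO2 with compounds at 7 concentrations; signal increase normalized to DMSO and positive control.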

[4] = target: T1, Hexokinase-4 (Homo sapiens) + Glucokinase regulatory protein (Homo sapiens) (UniProt P35557+Q14397); assay: qHTS assay for inhibitors of recombinant human GCK-GKRP interaction: ADP-Glo assay (AID 743206)
How it was run: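 Pin-transferred compounds meet a 15 nM GST-GCK/15 nM FLAG-GKRP/2 uM S6P mix (dispense concentrations). ATP is then added to 0.4 mM final with 5 mM glucose, and the reaction runs 60 min at room temperature. ADP is quantified luminescently.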

[5] = target: T1, Hexokinase-4 (Homo sapiens) + Glucokinase regulatory protein (Homo sapiens); assay: qHTS assay for inhibitors of recombinant human GCK-GKRP interaction: HTRF assay (AID 743207)
How it was run: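 HTRF read-out (ex 320 nm; 615/665 nm emission) after 60 min RT equilibration of 5 nM GST-GCK, 5 nM FLAG-GKRP, 2 uM S6P, compound and anti-FLAG/anti-GST detection antibodies; signal normalized between DMSO wells with and without GCK.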

[6] = qHTS Assay for Identifying Gametocytocidal Compounds (AID 743244); note: potency is the fitted concentration of half-maximal effect;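 for max response: actives lower the fluorescent signal which means gametocytes are killed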; settings: P. falciparum 3D7 stage III-V gametocytes, alamarBlue, 72 h; max response: stronger effect = lower value
How it was run: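 Stage III-V P. falciparum 3D7 gametocytes, 20,000 per well, were exposed to compounds for 72 h at 37C, 5% CO2. AlamarBlue was then added for 24 h and viability was read as fluorescence at Ex 525/Em 598 nm.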

[7] = qHTS profiling of the MIPE4 collection as inhibitors of Plasmodium falciparum (3D7) proliferation (AID 743344; call rule not given here); settings: P. falciparum 3D7 in erythrocytes, SYBR Green DNA fluorescence, 72 h; at 28.5 µM (top of the series) unless noted
How it was run: (§1)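 Parasite DNA was quantified by SYBR Green I fluorescence (ex 485, em 535 nm) after overnight lysis in saponin/Triton buffer at room temperature. Cultures at 0.3% parasitemia and 2.5% hematocrit were first exposed to compound for 72 h at 37 C; signals were normalised to artemisinin (0.29 uM) and vehicle wells.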

[8] = qHTS profiling of the MIPE4 collection as inhibitors of Plasmodium falciparum (DD2) proliferation (AID 743345; call rule not given here); settings: P. falciparum Dd2 in erythrocytes, SYBR Green DNA, 72 h; at 28.5 µM (top of the series) unless noted
How it was run: as §1

[9] = qHTS profiling of the MIPE4 collection as inhibitors of Plasmodium falciparum (DD2) proliferation (Rep 2) (AID 743346; call rule not given here); settings: P. falciparum Dd2 in erythrocytes, SYBR Green DNA, 72 h; at 28.5 µM (top of the series) unless noted
How it was run: as §1

[10] = qHTS profiling of the MIPE4 collection as inhibitors of Plasmodium falciparum (HB3) proliferation (AID 743347; call rule not given here); settings: P. falciparum HB3 in erythrocytes, SYBR Green DNA, 72 h; at 28.5 µM (top of the series) unless noted
How it was run: as §1

[11] = High-throughput drug toxicity screening in the BPDCN cell line Gen2.2 (AID 1224824; call rule not given here;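 note: cells exposed to compounds for 48 h before reading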); settings: Gen2.2 BPDCN cells; at 45.8 µM (top of the series) unless noted
How it was run: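 CellTiter-Glo luminescence after 48 h compound exposure of Gen2.2 cells; percent activity set with DMSO as 100% and bortezomib (9.2 uM final) as 0%. Cells seeded at 500 per well, RPMI + 10% FBS, 37 °C.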

[12] = target: T1, Hexokinase-4 (Homo sapiens) + Glucokinase regulatory protein (Homo sapiens); assay: qHTS assay for inhibitors of recombinant human GCK-GKRP interaction: Diaphorase-coupled assay (AID 743205)
How it was run: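 Resorufin fluorescence (525/590 nm), read each minute over 30 min, reports GCK activity coupled via G6PDH and diaphorase. Reaction: 10 nM GST-GCK, 10 nM FLAG-GKRP, 5 mM glucose, 0.4 mM ATP, 0.15 mM NADP+, 0.1 mM resazurin.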

T1 sequence (P35557 whole entry, looked up): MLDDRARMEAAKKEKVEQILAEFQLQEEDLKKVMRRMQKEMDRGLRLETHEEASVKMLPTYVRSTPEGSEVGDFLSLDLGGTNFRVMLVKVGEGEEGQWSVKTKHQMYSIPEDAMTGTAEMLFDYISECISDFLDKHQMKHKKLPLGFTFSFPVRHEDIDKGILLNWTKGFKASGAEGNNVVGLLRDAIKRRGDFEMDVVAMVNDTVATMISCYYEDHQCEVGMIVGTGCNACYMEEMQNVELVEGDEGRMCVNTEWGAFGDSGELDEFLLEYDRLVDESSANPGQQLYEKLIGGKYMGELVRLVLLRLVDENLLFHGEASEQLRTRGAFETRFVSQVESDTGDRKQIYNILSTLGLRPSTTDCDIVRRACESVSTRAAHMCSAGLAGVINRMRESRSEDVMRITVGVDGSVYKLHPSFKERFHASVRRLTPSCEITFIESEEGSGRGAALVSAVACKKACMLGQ
T1 sequence (Q14397 whole entry, looked up): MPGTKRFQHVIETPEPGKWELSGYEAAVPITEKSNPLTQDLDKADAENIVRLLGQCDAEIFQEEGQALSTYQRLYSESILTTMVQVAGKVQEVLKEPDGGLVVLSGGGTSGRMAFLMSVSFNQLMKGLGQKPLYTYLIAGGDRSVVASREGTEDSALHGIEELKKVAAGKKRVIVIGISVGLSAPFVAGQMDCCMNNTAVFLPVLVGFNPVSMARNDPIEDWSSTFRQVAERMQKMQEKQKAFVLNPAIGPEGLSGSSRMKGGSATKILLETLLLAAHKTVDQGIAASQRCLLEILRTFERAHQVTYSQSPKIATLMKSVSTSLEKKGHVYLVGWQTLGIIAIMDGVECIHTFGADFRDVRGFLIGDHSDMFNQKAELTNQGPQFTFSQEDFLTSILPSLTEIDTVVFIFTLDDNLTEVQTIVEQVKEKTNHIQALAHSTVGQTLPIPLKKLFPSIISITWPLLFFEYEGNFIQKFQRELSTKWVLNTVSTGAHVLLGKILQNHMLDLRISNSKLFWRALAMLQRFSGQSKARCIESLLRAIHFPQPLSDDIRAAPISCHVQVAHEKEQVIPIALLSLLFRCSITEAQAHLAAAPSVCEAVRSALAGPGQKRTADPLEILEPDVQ

SMILES | outcome [1] | outcome [2] | Potency [3] | Potency [4] | Potency [5] | max response [6] | parasite growth, % of DMSO control [7] | parasite growth remaining, % of DMSO control (lower = more inhibition) [8] | parasite growth, % of control (lower = inhibition) [9] | growth, % of control [10] | cell viability, % of control (lower = more cytotoxic) [11] | Potency [6] | Potency [12]
COc1cc2nc(N3CCN(C(=O)C4COc5ccccc5O4)CC3)nc(N)c2cc1OC (stereo unspecified) | inactive | inactive | inactive | inactive | inactive | 2.28% (inactive) | 5.44% | 9.25% | 11.1% | 2.34% | 14.1% | – | –
Clc1ccc2c(c1)C(N1CCNCC1)=Nc1ccccc1O2 | inactive | inactive | inactive | inactive | inactive | -3.09% (inactive) | 50.7% | – | 27.9% | 67.9% | 72.6% | 794 nM (active) | –
CCCNCC(O)COc1ccccc1C(=O)CCc1ccccc1 (stereo unspecified) | inactive | inactive | inactive | inactive | inactive | – | 5.54% | – | 15.6% | 6.85% | 6.23% | 3.16 µM (active) and 1.78 µM (active) | inactive
CN1C2CCC1CC(OC(=O)C(CO)c1ccccc1)C2 (stereo unspecified) | inactive | inactive | inactive | inactive | inactive | – | – | – | – | – | 172% | – | –
OCCN1CCN(CCCN2c3ccccc3Sc3ccc(C(F)(F)F)cc32)CC1 | inactive | inactive | inactive | inactive | inactive | – | 7.22% | 10.5% | 23.4% | 10.5% | 85.8% | – | inactive
CCOC(=O)Nc1ccc(NCc2ccc(F)cc2)nc1N | inactive | inactive | inactive | inactive | inactive | – | – | – | – | – | 166% | – | –
Cc1cc(C(C)(C)C)cc(C)c1CC1=NCCN1 | inactive | inactive | inactive | inactive | inactive | 3.97% (inactive) and -5.84% (inactive) | – | – | 17.1% | – | 20.6% | – | inactive
Fc1ccc([C@@H]2CCNC[C@H]2COc2ccc3c(c2)OCO3)cc1 | inactive | inactive | inactive | inactive | inactive | – | 35.7% | – | 34.6% | 58.5% | 66.2% | 12.6 µM (active) and 1.12 µM (active) | inactive
NC(=O)NO | inactive | inactive | inactive | inactive | inactive | -4.54% (inactive) and 19.4% (inactive) | 93.9% | – | 95.5% | 96.8% | 4.63% | – | –
CCN1CCCC1CNC(=O)c1cc(S(=O)(=O)CC)c(N)cc1OC (stereo unspecified) | inactive | inactive | inactive | inactive | inactive | -5.68% (inactive) and 24.9% (inactive) | 93.7% | – | 50.9% | 101% | 143% | – | –
